# Test results published in the supplement of paper PMC3334620.
# Over roughly 33,000 sequences, “E-score (-0.5 to 0.5)” has its median near -0.0034; the highest 2% begin near 0.25. The full list was thinned out, with the highest values kept by preference.
# Molecular target: T1, Yap3 (UniProt P38749)
# T1 sequence: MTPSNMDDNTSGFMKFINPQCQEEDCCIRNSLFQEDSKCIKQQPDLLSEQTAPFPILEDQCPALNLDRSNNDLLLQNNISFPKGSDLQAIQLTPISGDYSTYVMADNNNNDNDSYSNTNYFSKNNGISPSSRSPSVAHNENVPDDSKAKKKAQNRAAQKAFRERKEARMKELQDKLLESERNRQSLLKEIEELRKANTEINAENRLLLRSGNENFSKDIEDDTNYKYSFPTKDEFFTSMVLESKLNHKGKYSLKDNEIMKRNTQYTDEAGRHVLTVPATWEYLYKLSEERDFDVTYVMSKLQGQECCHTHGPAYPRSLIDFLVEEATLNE
# Assay: PBM E-score (8-mer binding enrichment) (E-score (-0.5 to 0.5)); higher = stronger / more preferred TF binding
# Conditions: protein concentration: 100 nM; construct: GST-full length
# Experimental: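 Universal 'all 10-mer' protein binding microarrays (Agilent AMADID 015681) probed with GST-tagged S. cerevisiae TFs (full-length or DBD) made by in vitro transcription/translation (PURExpress), about 100-200 nM. Bound TF was detected with fluorescent anti-GST. Each ungapped 8-mer (which stands for itself and its reverse complement) is scored by the PBM enrichment score (E-score), a modified Wilcoxon-Mann-Whitney statistic from -0.5 to +0.5, computed with the Universal PBM Analysis Suite. Scale: above 0.35 generally sequence-specific binding.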
row,Sequence,PBM E-score
1,TATAACCA,0.269
2,AGACCTGG,-0.0312
3,AGGTTTGA,-0.014
4,ATTATTTG,0.197
5,CAAATCCA,0.151
6,CTTCATTA,0.242
7,AAATAAGC,0.12
8,AAATTAAC,0.136
9,CGGTTTTA,-0.106
10,AATTACGC,0.208
11,AATAATAC,0.296
12,ATGTAGCA,-0.00878
13,ACTTAGTG,-0.0604
14,ATAATTCC,0.163
15,CCGATTTA,0.107
16,AGGACACA,0.0983
17,CTATTACC,-0.0641
18,TCCTTCAA,0.026
19,AGAGAAAT,0.142
20,GATATGGA,0.263
21,CTAATTAA,0.135
22,CTAATCAG,0.0826

row,Sequence,PBM E-score
1,CATATTTA,0.185
2,GGTAATAC,0.208
3,GTAAGCAA,0.27
4,AATTCGCG,0.0991
5,CACTCGAC,-0.0984
6,TATCAAAA,0.23
7,CCGATCAG,-0.00295
8,GTTTGTCA,0.133
9,ACCAGCAG,-0.186
10,CCGAGCAA,-0.0253
11,ATTTTTAA,0.295
12,CCGTAATA,0.201
13,TATTACAA,0.209
14,AATAAAAA,0.27
15,ATCTATCC,0.00162
16,CTCGTAAC,0.177
17,ATAAAGTA,0.286
18,GTGCAGCA,-0.204
19,TGTATAAA,0.211
20,ATACCATA,0.241
21,AGGTAATA,0.294
22,CGTAATAG,0.314

row,Sequence,PBM E-score
1,GTTATTTA,0.165
2,GATGAGAA,0.0962
3,AAACATAA,0.202
4,CTTATTGC,0.0255
5,ATATCACG,0.181
6,AGTAGCCA,-0.141
7,CGGTTACC,-0.159
8,AGTATATG,0.157
9,TAAGAACA,0.326
10,GGTAATTA,0.221
11,CTAATATA,0.235
12,ACTATATG,0.193
13,CGCGATTA,0.27
14,CAAGGGAC,-0.0565
15,GACAAATC,0.175
16,ACTACTAA,0.0558
17,AGCTGTCG,-0.197
18,CTGTATAA,0.13
19,AATTTGAA,0.131
20,ATGCAGAC,-0.0609
21,AAGAAGCA,0.119
22,AACACGAT,0.0988

row,Sequence,PBM E-score
1,CATTAGTC,0.0988
2,AATAAGAG,0.195
3,GACTCTTA,0.141
4,CATAATCA,0.271
5,AGAATAAA,0.261
6,CACCACAC,0.096
7,AATTTATG,0.252
8,GTTAACAA,0.205
9,CCAGTTAA,0.143
10,GATAGATA,0.0286
11,CCTGAACG,-0.154
12,GAATAACA,0.308
13,CGGCCCAG,-0.332
14,CAAAATAA,0.296
15,CTTACTAA,0.443
16,TAGCAAGA,0.0496
17,AGACAATG,0.0142
18,ACATAACT,0.192
19,AGAAGGCA,-0.115
20,GCGTTAGA,0.0241
21,AGAACGCG,0.14
